Results reported in PubChem BioAssay AID686940 (The Scripps Research Institute Molecular Screening Center, 2013).
Screen size: about 370,000 compounds; about 2,600 (0.7%) were called active.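 The calls were made as follows: active = inhibition above a per-plate cutoff, mean inhibition of test wells between control levels plus 3 SD (cut at about 38% in these data); inactive = the rest.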 Only a selection was taken, and actives are over-represented in it overall.

Biological target: COUP transcription factor 2 (Homo sapiens) (UniProt P24468)
Assay: NR2F2 transcriptional activity inhibitors, primary screen, cell-based, luciferase reporter, HEK293T, luminescence (AID 686940);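 also: cells cotransfected with COUP-TFII expression vector driving the NGFI-A reporter; 0% = median of COUP-TF2 test wells and 100% = reporter-only cells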
Settings: HEK293T NGFI-A luciferase reporter, at 8.6 µM, active compounds read high

Sequence of COUP transcription factor 2 (Homo sapiens) (P24468 whole entry, looked up): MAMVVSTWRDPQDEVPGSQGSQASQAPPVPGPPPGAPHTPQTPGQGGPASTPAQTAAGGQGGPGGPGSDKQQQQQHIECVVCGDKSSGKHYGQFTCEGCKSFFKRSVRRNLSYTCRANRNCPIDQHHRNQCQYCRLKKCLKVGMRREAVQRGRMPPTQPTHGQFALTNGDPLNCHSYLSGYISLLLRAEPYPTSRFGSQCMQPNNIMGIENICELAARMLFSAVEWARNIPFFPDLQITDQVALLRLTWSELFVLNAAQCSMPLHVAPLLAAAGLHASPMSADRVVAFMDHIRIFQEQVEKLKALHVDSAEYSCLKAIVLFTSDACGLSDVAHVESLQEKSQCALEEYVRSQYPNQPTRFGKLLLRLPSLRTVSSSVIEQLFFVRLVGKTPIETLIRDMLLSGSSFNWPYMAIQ

inhibition, active:
CN(O)C(=S)c1ccccc1 43.2%, Cn1c(Cc2cccc3ccccc23)nnc1SCC(=O)N1CCN(c2cccc(Cl)c2)CC1 42.6%, COc1ccc(OC)c(CNC(=O)Cn2nc(C)c3c(C)n(-c4ccc(C)cc4)nc3c2=O)c1 39.4%, CCOC(=O)N1CCN(C(=O)C2CCN(c3ncnc4c3sc3cccc(F)c34)CC2)CC1 46.1%, Cc1ccc(-c2cn3cc(C)ccc3n2)cc1 73%

inhibition, inactive:
C=CCN1C(=O)[C@H](CC(=O)N2CCN(C(=O)OCC)CC2)[C@@]2(C(=O)OCC)CCCC=C12 -10.2%, Cc1ccc(Cn2cc(CN3[C@@H](C)COc4cc(Br)ccc4S3(=O)=O)nn2)cc1 7.53%, C=CCN(C)CC#Cc1ccccc1 17.2%, O=C(Nc1nnc([C@H]2C[C@H](O)[C@@H](CO)O2)s1)c1cccc(Cl)c1 7.36%, CC(C)(C)OC(=O)NCc1cc(F)ccc1/C=C/S(=O)(=O)NCCc1ccccc1 9.33%, CCCC1CCC2(CCCN2CCOC(=O)NCc2ccccc2)CC1 (stereo not given) -2.03%, CC(=O)c1cc(-c2ccc3ccccc3c2)c(=O)n2c1CCC2 16.2%, COc1ccccc1-c1ccc([C@@H]2C[C@H]3[C@H](CON3C)CN2S(=O)(=O)c2cc(Cl)cc(Cl)c2)cc1 5.76%, O=S1(=O)c2c(cccc2N2CCSCC2)Oc2ccccc2CN1Cc1cn(Cc2ccc(F)cc2)nn1 -4.53%, C#CCCN([C@H](C(=O)OC)C(C)C)S(=O)(=O)c1ccc(F)cc1Br 17.9%, C[C@H](C(=O)N(C)c1ccccc1)[C@@H](O)c1ccc(Cl)cc1 -16.9%, N#CCC[C@H]1CC[C@]2(CCCN(Cc3ccc(Cl)cc3)C2)O1 1.96%, COc1cccc(Cn2cc(COC(=O)Nc3ccc(F)cc3)nn2)c1 -23.7%, CN(C)CC(=O)N[C@@H]1C[C@@H]2O[C@H](CO)CC[C@@H]2O[C@@H]1CCc1ccc(C#Cc2ccccc2)cc1 27.3%, O=S1(=O)c2c(NCc3ccco3)cccc2Oc2ccccc2CN1Cc1cn(Cc2cccc(C(F)(F)F)c2)nn1 -1.36%, COC(=O)[C@]12C[C@H](CC(=O)N3CCN(C(=O)C4CC4)CC3)C(=O)N(CCC3=CCCCC3)C1=C[C@H](C(C)C)O[C@@H]2C1CC1 5.77%, Cc1ccc(S(=O)(=O)NCc2nc3ccccc3c(=O)n2N)cc1 0.39%, Cc1cc(C)n2ncc(C(=O)Nc3ccc4c(c3)OCCO4)c2n1 -31.2%, CCc1ccccc1OCC(=O)Nc1ccc(C)c(S(=O)(=O)N2CCCCCC2)c1 16.9%, Fc1ccc2nc(COCc3nc4ccc(F)cc4[nH]3)[nH]c2c1 -29.3%, FC(F)(F)c1cccc(Cn2ccc3ccc(-c4ccc5ccn(Cc6ccccc6)c5c4)cc32)c1 6.43%, COc1ccc(N2CCN(CCNS(=O)(=O)c3ccc(C(C)(C)C)cc3)CC2)cc1 2.21%, O=C(Nc1nc2ccc(Cl)cc2s1)c1cc(-c2ccc(Cl)cc2)nc2ccccc12 -23.3%, O=C(c1c(F)cccc1Cl)N1CCN(S(=O)(=O)c2ccc3c(c2)OCCCO3)CC1 18%, CC(=O)N1CCCN(C2=Nc3ccccc3Sc3ccccc32)CC1 -4.52%, Cc1ccc(NC(=O)c2ccc(CSc3ncnc4nc[nH]c34)cc2)c(C)c1 -6.98%, COC(=O)c1cc(S(=O)(=O)N2CCN(c3ccccc3C)CC2)cn1C 10.7%, CN(C(N)=NC(=O)/C=C/c1ccccc1)C(C#Cc1ccccc1)Cc1ccccc1 (stereo not given) 4.75%, COc1ccc(-n2c(SCC(=O)Nc3ccc4cn[nH]c4c3)nnc2-c2cccnc2)cc1 9.8%, COC(=O)c1ccccc1NC(=O)CSc1n[nH]c(-c2ccncc2)n1 8.9%
